Assay outcomes deposited in PubChem BioAssay by National Center for Advancing Translational Sciences (NCATS).
Cruzain inh Det: cruzain (T. cruzi) inhibition with detergent; P25779; purified cruzain, Z-FR-AMC fluorescence, 0.01% Triton; Potency, µM, inactives show max response, negative = inhibition, actives largely listed as inhibitors; 200,000 compounds, 0.43% hits; AID 1478;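 also: plate controls were neutral wells for no effect and buffer without enzyme for full effect; nearly all actives have a fitted effect of over 40% in size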
Target sequence (P25779 123-467 limits assumed): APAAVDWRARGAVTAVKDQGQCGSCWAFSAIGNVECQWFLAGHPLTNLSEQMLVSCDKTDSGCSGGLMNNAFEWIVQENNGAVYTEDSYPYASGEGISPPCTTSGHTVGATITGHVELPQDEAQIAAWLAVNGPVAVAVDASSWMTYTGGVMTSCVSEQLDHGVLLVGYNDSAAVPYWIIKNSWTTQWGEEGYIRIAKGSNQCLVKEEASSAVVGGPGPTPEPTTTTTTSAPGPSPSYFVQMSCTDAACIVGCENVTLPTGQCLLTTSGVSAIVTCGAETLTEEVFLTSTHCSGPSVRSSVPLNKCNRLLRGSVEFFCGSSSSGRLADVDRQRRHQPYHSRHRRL
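15 min RT preincubation of 1.5 nM cruzain with compound, then 2 uM Z-FR-AMC added; kinetic AMC fluorescence, 60 s delta. Triton X-100 0.01%, pH 5.5.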
Cruzain inh noDet: blocks cruzain activity in detergent-free assay. P25779. purified cruzain, Z-FR-AMC fluorescence, no detergent. Potency, µM, for inactives: max response, negative = inhibition, hits mostly inhibitors. 200,000 compounds, 2.3% hits;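 also: plate controls were enzyme without inhibitor for no effect and buffer without enzyme for full effect; nearly all actives have a fitted effect of over 40% in size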
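Detergent-free condition (0.00005% Triton X-100) in acetate buffer pH 5.5 with DTT. 1.5 nM enzyme and compound were pre-mixed 15 min, then 2 uM Z-FR-AMC substrate added; reaction progress from fluorescence change between first and third reads (60 s).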
An asterisk follows results filed as active; ? = inconclusive. Sampled rows, rich in hits. Any-hit rate of the full collection: about 2.5%. Calls follow the shape of the dose curve; as a rule, active = well fitted curve in the direction sought with a large enough effect; inconclusive = small, poorly fitted or top-dose-only effect, or another doubt; inactive = no such curve, though single readings can be large; an effect the other way counts as inactive or inconclusive. Potency is read from the fitted curve at half-maximal effect.

SMILES	Cruzain inh Det	Cruzain inh noDet
COc1ccc(C(=O)C(OC(=O)CNC(=O)c2ccco2)c2ccccc2)cc1 (centres undefined)	4µM*	3.2µM*
COc1ccccc1NC(=O)c1cc(Cl)ccc1NC(=O)c1ccco1	-3%	3%
NC(=O)CSc1nnc(-c2cc3ccccc3o2)n1Cc1ccccc1	-2%	?
O=C(c1cc(-c2cccnc2)nc2ccccc12)N1CCCc2ccccc21	-10%	-9%
O=C(CSc1nc(-c2ccncc2)nn1CC(=O)N1CCCCC1)NC1CCCC1	7%	-1%
O=S(=O)(O)c1cc(N=Nc2cccc3ccccc23)c(O)c2ncccc12	3.5µM*	-5%
COc1ccc(/C=C/C(=O)OCC(=O)Nc2cc(C(F)(F)F)ccc2Cl)cc1	-9%	25µM*
COc1ccc(C(=O)N/N=C/c2ccc(OC)c(CN3CCCc4ccccc43)c2)cc1	-7%	16µM*
COc1ccc(-c2cc3ccccc3oc2=O)cc1NC(=S)NC(=O)c1ccc2c(c1)OCCO2	-3%	13µM*
Cc1ccc(NC(=O)COC(=O)c2ccc3c(c2)C(=O)N(CCc2ccccc2)C3=O)c(C)c1	-2%	25µM*
Nc1nc(NCC2CCCO2)nc(Nc2ccc(F)cc2)c1[N+](=O)[O-] (centres undefined)	-6%	-13%
COc1ccc(/C=N/NC(=S)Nc2ccccc2)cc1COc1ccc(F)cc1F	-5%	7.9µM*
COc1cccc(NC(=O)CSc2nc(-c3ccccc3)nc3c2Cc2cc(Cl)ccc2O3)c1	0%	0%
COc1ccc2cc3cc(C(=O)NCCc4ccccc4)sc3nc2c1Cl	-2%	1%
Fc1ccccc1C(NCCc1ccc(Cl)cc1)c1nnc(-c2ccccc2)o1 (centres undefined)	-7%	-2%
Cn1cccc1C(=O)N1CCC[C@@]2(CCN(C(c3ccccc3)c3ccccc3)C2)C1	0%	1%
COc1ccc(OC)c(C(=O)c2c(N)c(-c3nc(-c4ccc(C)c(C)c4)cs3)c3ccccn23)c1	-2%	-6%
CCOC(=O)Cc1csc(N/N=C\c2cccc(Br)c2)n1	-23%	32µM*
Cc1ccccc1Cn1c(=O)n(CCCCC(=O)NCCc2ccccc2)c(=O)c2ccccc21	-4%	0%
CCOc1ccc(Br)cc1S(=O)(=O)Nc1ccc(NC(=O)c2ccccc2F)cc1	-3%	25µM*
O=C(CCc1ccccc1)N1CCc2c([nH]c3ccccc23)C1c1ccc(Cl)cc1 (centres undefined)	2%	?
Cc1ccc(NC(=O)c2nnn(Cc3ccccc3)c2N)cc1C	0%	-7%
O=C(Nc1cccc(NC(=O)c2ccccc2Cl)c1)c1cccc(Br)c1	2%	7.9µM*
Cc1cccc(-c2nnn3c2nc(NCCc2ccc(S(N)(=O)=O)cc2)c2ccccc23)c1	-1%	?
CS(=O)(=O)N1CCC2(CC1)CN(c1ncccn1)C2	-3%	16µM*
SMILES	Cruzain inh Det	Cruzain inh noDet
Cc1ccc(/C=C/C(=O)Nc2sc3c(c2C#N)CCCC3)o1	-5%	7.9µM*
CC(C)(C)COS(=O)OCC(C)(C)C	3%	9%
Cc1cc(Br)ccc1NC(=O)CCS(=O)(=O)c1cccc2nsnc12	5%	-10%
CCC1CN(C(=O)Nc2ccccc2C(F)(F)F)c2ccccc2O1 (centres undefined)	-8%	14%
O=C(N/N=C/c1c(O)n(CCC2=CCCCC2)c(=S)[nH]c1=O)c1ccccc1	3%	-4%
O=C(Nc1nc(-c2ccccc2)cs1)c1cccnc1	3%	-7%
COc1ccc(NC(=O)Cn2c(=O)n(Cc3nc(-c4ccccc4)no3)c(=O)c3cc4c(cc32)OCO4)cc1Cl	-6%	?
COc1ccc(/C=C2\N=C(C)N(c3ccc(C(=O)O)cc3)C2=O)cc1OC	-10%	-8%
O=C(Nc1cccc(Cl)c1)Nc1nc(-c2ccc(Cl)cc2)cs1	1%	10µM*
CC(C)Oc1ccc(CN2CCc3nc(Nc4ccc5c(c4)OCCO5)ncc3C2)cc1	-5%	-7%
NC(N)=N/N=C\c1ccc(O)c(C(=O)O)c1	-2%	-3%
O=C(OCn1nnc2ccccc2c1=O)c1ccc2ccccc2n1	-4%	-8%
COc1cc(/C=N/NC(=O)CNC(=O)c2ccccc2)ccc1OC(=O)c1cccs1	-6%	0%
COc1ccc2c(c1)c1c(c(=O)n(-c3ccccc3C)c(=O)n1CC(N)=O)n2C	13%	4%
